Laboratory results as given in ChEMBL document CHEMBL3988442, “University of Dundee, Small-Polar-MMV Screening Library” (2021).
Out of some 69,000 compounds screened, about 1,000 (1.4%) showed an effect of 50% or more. The full list was thinned out, with strong results kept by preference.

Test system: Leishmania donovani
Assay: Leishmania intramacrophage assay
Type: functional, organism-based
Set-up: scale not given: in the data most compounds retested in dose-response had high values

**Q.** How did the “Percent Effect” value (30.3 µM, […]) turn out when `CC(C)CN1CC(O)CN(S(=O)(=O)c2ccccc2)CC1=O` (configuration not stated) was run?
**A.** -1.941%

**Q.** For `CN(Cc1ccncc1)C(=O)NCc1nnc2n1CCCCC2`, which “Percent Effect” value (30 µM) is on record?
**A.** -1.906%

**Q.** Which “Percent Effect” value (30.3 µM, […]) does the source give for `COCCn1cc(NCc2cn(C)nc2-c2ccncc2)cn1` here?
**A.** 4.13%

**Q.** With `O=C(O)C(F)(F)F.OCCN1CCOC2(CCCN(c3cccc(F)c3)C2)C1` (configuration not stated) as the compound, how does the “Percent Effect” value (30 µM, 30.03 µM) read?
**A.** 37.14%

**Q.** `Cc1ccc(C2CSCCN2C(=O)c2cccs2)o1` (configuration not stated) was tested. Which “Percent Effect” value (30.3 µM, […]) did it give?
**A.** 15.58%

**Q.** How did the “Percent Effect” value (30.3 µM, […]) turn out when `CN1CC2(CCN(C(=O)c3cn4cccnc4n3)CC2)CC1=O` was run?
**A.** -9.039%

**Q.** For `CCN1CC2(CCC1=O)CCN(C(=O)c1cn3cccnc3n1)CC2`, which “Percent Effect” value (30.3 µM, […]) is on record?
**A.** 50.01%

**Q.** Which “Percent Effect” value (30.3 µM, […]) does the source give for `CC(C)CN1CC2(CCN(C(=O)c3cn4cccnc4n3)CC2)CC1=O` here?
**A.** -23.89%

**Q.** Which “Percent Effect” value (30.3 µM, […]) does the source give for `CCOCc1cnc2n1CCN(C(=O)Cc1ccco1)C2C` (configuration not stated) here?
**A.** 17.38%

**Q.** `CC1c2ncc(Cn3cncn3)n2CCN1C(=O)Cc1cccs1` (configuration not stated) was tested. Which “Percent Effect” value (30.3 µM, […]) did it give?
**A.** 31.82%

**Q.** With `CCOCc1cnc2n1CCN(C(=O)Cc1cccs1)C2C` (configuration not stated) as the compound, how does the “Percent Effect” value (30.3 µM, […]) read?
**A.** 53.58%

**Q.** For `Cl.c1cnc(Nc2cncc(C3CCCN3)n2)cn1` (configuration not stated), which “Percent Effect” value (30.3 µM, […]) is on record?
**A.** 5.876%

**Q.** Which “Percent Effect” value (30.3 µM, […]) does the source give for `Cc1cnc(N2CCC3(CC2)CC(NC(=O)N(C)C)CO3)nc1` (configuration not stated) here?
**A.** 5.267%

**Q.** With `CCCNC(=O)c1cc2c(s1)CCN2c1ncccn1` as the compound, how does the “Percent Effect” value (30.3 µM, […]) read?
**A.** 24.35%

**Q.** Which “Percent Effect” value (30.3 µM, […]) does the source give for `O=C(NCCN1CCCC1)c1cc2c(s1)CCN2c1ncccn1` here?
**A.** 35.65%

**Q.** With `O=C(NCC1CC1)c1cc2c(s1)CCN2c1ncccn1` as the compound, how does the “Percent Effect” value (30.3 µM, […]) read?
**A.** 54.07%

**Q.** Which “Percent Effect” value (30.3 µM, […]) does the source give for `COc1ccc(CCN2C(=O)O[C@@H]3CN(C4CCSCC4)C[C@@H]32)cc1` here?
**A.** 4.59%

**Q.** Which “Percent Effect” value (30.3 µM, […]) does the source give for `COc1cccn(C(C)C(=O)NC2CCCC2)c1=O` (configuration not stated) here?
**A.** 28.93%

**Q.** With `COc1cc(CN2CCCC2c2cccc(F)c2)cc(OC)c1OC` (configuration not stated) as the compound, how does the “Percent Effect” value (30.3 µM, […]) read?
**A.** 4.07%

**Q.** Which “Percent Effect” value (30.3 µM, […]) does the source give for `COc1cccc(CN2CCCC2c2cccc(F)c2)c1OC` (configuration not stated) here?
**A.** 48.24%

**Q.** For `COc1ccc(CN2CCCC2c2cccc(F)c2)c(OC)c1OC` (configuration not stated), which “Percent Effect” value (30.3 µM, […]) is on record?
**A.** 53.41%

**Q.** For `Clc1cccc(N2CCC(NCc3ncc[nH]3)C2)c1` (configuration not stated), which “Percent Effect” value (30.3 µM, […]) is on record?
**A.** 26.13%

**Q.** How did the “Percent Effect” value (30.3 µM, […]) turn out when `Clc1cccc(N2CCC(NCc3cc[nH]n3)C2)c1` (configuration not stated) was run?
**A.** 14.09%

**Q.** How did the “Percent Effect” value (30.3 µM, […]) turn out when `O=C1CC(NCc2ncc[nH]2)CN1CCc1cccc(Cl)c1` (configuration not stated) was run?
**A.** 87.49%

**Q.** Which “Percent Effect” value (30.3 µM, […]) does the source give for `O=C1CC(NCc2ccncc2)CN1CCc1cccc(Cl)c1` (configuration not stated) here?
**A.** 37.94%

**Q.** `Clc1cc(Cl)cc(CN2CCC(NCc3ncc[nH]3)CC2)c1` was tested. Which “Percent Effect” value (30.3 µM, […]) did it give?
**A.** 84.31%

**Q.** Which “Percent Effect” value (30.3 µM, […]) does the source give for `CN1CCN(Cc2cccc(NCc3ncc[nH]3)c2)CC1` here?
**A.** 3.083%

**Q.** `Cc1cccc(OC2CCN(Cc3ncc[nH]3)CC2)c1` was tested. Which “Percent Effect” value (30.3 µM, […]) did it give?
**A.** -10.49%

**Q.** With `Cc1nc[nH]c1CNC1CC(=O)N(CCc2cccc(Cl)c2)C1` (configuration not stated) as the compound, how does the “Percent Effect” value (30.3 µM, […]) read?
**A.** -19.6%

**Q.** How did the “Percent Effect” value (30.3 µM, […]) turn out when `Brc1ccc(CN2CCC(NCc3ncc[nH]3)CC2)cc1` was run?
**A.** 85.49%

**Q.** With `Clc1cc(Cl)cc(CN2CCC(NCc3cc[nH]n3)CC2)c1` as the compound, how does the “Percent Effect” value (30.3 µM, […]) read?
**A.** 71.72%

**Q.** Which “Percent Effect” value (30.3 µM, […]) does the source give for `COc1ccc(CCN2CC(NCc3ncc[nH]3)CC2=O)cc1` (configuration not stated) here?
**A.** 17.72%

**Q.** Which “Percent Effect” value (30.3 µM, […]) does the source give for `COc1cc(OC)cc(N2CCC(NCc3cc[nH]n3)C2)c1` (configuration not stated) here?
**A.** 11.55%

**Q.** Which “Percent Effect” value (30.3 µM, […]) does the source give for `O=c1cnc2ccccc2n1CCCn1cccn1` here?
**A.** -23.4%

**Q.** `Cc1cc(O)c(OCC(=O)/N=c2\[nH]cc(C)s2)cn1` was tested. Which “Percent Effect” value (30 µM, 30.03 µM) did it give?
**A.** 13.79%

**Q.** Which “Percent Effect” value (30.3 µM, […]) does the source give for `CC(=O)Nc1nc(C(=O)N2CCCC2c2noc(C3CC3)n2)cs1` (configuration not stated) here?
**A.** 0.7706%

**Q.** `CN1CC(c2ccccc2)CC12CCN(C(=O)c1cccnc1)CC2` (configuration not stated) was tested. Which “Percent Effect” value (30.3 µM, […]) did it give?
**A.** 13.25%

**Q.** How did the “Percent Effect” value (30 µM, 30.03 µM) turn out when `CC(C)n1ccnc1C1CCN(C(=O)C2COc3ccccc3O2)CC1` (configuration not stated) was run?
**A.** -2.599%

**Q.** `Cc1cc(C)nc(NCCC(=O)Nc2ccc(Cn3cncn3)cc2)n1` was tested. Which “Percent Effect” value (30.3 µM, […]) did it give?
**A.** 18.2%

**Q.** With `Cc1ccc(N2CC[C@@H]3O[C@@H](c4ccncn4)C[C@H]3C2)nn1` as the compound, how does the “Percent Effect” value (30.3 µM, […]) read?
**A.** 12.48%

**Q.** For `COc1cc(N2CC[C@@H]3O[C@@H](c4ccnc(C)n4)C[C@H]3C2)ncn1`, which “Percent Effect” value (30.3 µM, […]) is on record?
**A.** 16.01%

**Q.** With `COc1cc(N2CC[C@@H]3O[C@@H](c4ccncn4)C[C@H]3C2)ncn1` as the compound, how does the “Percent Effect” value (30.3 µM, […]) read?
**A.** 101.1%

**Q.** With `CC(=O)Nc1ncc(S(=O)(=O)Nc2ccccc2)s1` as the compound, how does the “Percent Effect” value (30.3 µM, […]) read?
**A.** -54.24%

**Q.** For `CCc1nnc(CNC2CCCN(Cc3noc(C4CC4)n3)C2)o1` (configuration not stated), which “Percent Effect” value (30 µM) is on record?
**A.** -1.291%

**Q.** For `O=c1[nH]cnc2c1CCN(S(=O)(=O)c1ccc(Cl)cc1)C2`, which “Percent Effect” value (30.3 µM, […]) is on record?
**A.** 10.57%

**Q.** `O=c1[nH]cnc2c1CCN(S(=O)(=O)c1ccc(OC(F)(F)F)cc1)C2` was tested. Which “Percent Effect” value (30.3 µM, […]) did it give?
**A.** 24.26%

**Q.** How did the “Percent Effect” value (30.3 µM, […]) turn out when `CCOCCOc1ccc(S(=O)(=O)N2CCc3c(nc[nH]c3=O)C2)cc1` was run?
**A.** 59.04%

**Q.** How did the “Percent Effect” value (30 µM, 30.03 µM) turn out when `CC(=O)c1cn(CCC(=O)NCCC(=O)O)c2ccccc12` was run?
**A.** 18%

**Q.** How did the “Percent Effect” value (30.3 µM, […]) turn out when `CN(C)c1cccc(C(=O)N2CCn3c(nnc3-c3ccccc3)C2)c1` was run?
**A.** 3.878%

**Q.** For `O=C1Nc2ccccc2CN(CC2CCCC2)C12CCNC2` (configuration not stated), which “Percent Effect” value (30.3 µM, […]) is on record?
**A.** 67.89%

**Q.** For `CCCN1Cc2ccccc2NC(=O)C12CCNC2` (configuration not stated), which “Percent Effect” value (30.3 µM, […]) is on record?
**A.** 13.56%

**Q.** `O=C1Nc2ccccc2CNC12CCN(CC1CCCC1)CC2` was tested. Which “Percent Effect” value (30.3 µM, […]) did it give?
**A.** -1.284%
